Compounds without any hit were thinned out: in the full panel of roughly 83,000, 20% have a hit.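 Each cell line was grown in a 96-well plate and treated with one concentration of compound for 48 hours. Values below 10 were considered active.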 A number with no mark means an inactive call. Activity calls are given as the source filed them.

The subject of this experiment is MDA-MB-468 breast. Put plainly: NCI-60 one-dose screen, 48 h (100 = growth as untreated, 0 = no growth, -100 = all killed). To be noted: 10 µM unless noted.
For the compound `CN1CCC2(CC1)N=C(SCC(=O)Nc1cnc3ccccc3c1)C(c1ccc(Br)cc1)=N2`, the growth was -43.8% (active). With `CN(C)c1ccc(Nc2c3ccccc3nc3cc(NC(=O)CCN4CCCC4)ccc23)cc1`, the growth was -74.9% (active). In the case of `O=[N+]([O-])c1cc(C(F)(F)F)ccc1Sc1ccc(C(F)(F)F)cc1[N+](=O)[O-]` it was -4.58% (active); in that of `COc1cc2oc(-c3cccc(NC(=O)c4ccc5c(c4)OCO5)c3)cc(=O)c2c(OC)c1OC`, 75.5%; in that of `CN(C)c1ccc(/C=C2/C=C(c3ccccc3)OC2=O)cc1`, -8.42% (active).

`NC(=O)c1c(NC(=O)c2cccc(OC(F)(F)F)c2)sc2c1CCC(=O)C2`: the growth was 42%.

Turning to `O=c1ccc(=O)n(-c2nc(-c3ccc([N+](=O)[O-])cc3)cs2)[nH]1`, the growth was 99.3%. For the compound `C[C@@H]1C(=O)N(C[C@H](Cc2ccccc2)NC(=O)OCc2ccccc2)[C@]1(Cc1ccccc1)C(=O)OC(C)(C)C`, the growth is 46.7%. With `COc1ccc(-c2nn(-c3cccc(NC(=O)Nc4ccccc4)c3)cc2-c2ccncc2)cc1Cl`, the growth was 29.4%. Turning to `CCCCOc1nc2ccc(C)cc2cc1/C=C/C(=O)/C=C/c1ccc2c(c1)OCO2`, the growth was 95.9%. For `O=C(Nc1cccc(Cl)c1)c1cc(Cl)ccc1O`, the growth is -1.28% (active).

Regarding `CC(=O)O[C@H]1CC[C@]2(C)C3=C(C(=O)C[C@H]2C1(C)C)[C@]1(C)CC[C@H]([C@H](C)CCC(=O)O)[C@@]1(C)CC3=O`, the growth is 113%. With `COc1cc(NC(=O)CCl)ccc(=O)c1` the figure was 75.6%. For `COc1ccc(-c2noc(C(=O)O)c2-c2cc(OC)c(OC)c(OC)c2)cc1`, the growth was 24.7%. For the compound `O=C(Nc1nc(-c2ccc(Cl)cc2)nc2c1sc(=S)n2-c1ccccc1)C(F)(F)F`, the growth was 70.1%.

`CC/C=C\C[C@H]1C/C=C2/C(=O)C=C[C@H]2C/C=C\CCCC(=O)O1`: the growth is 31.7%.

Turning to `Oc1c(Cl)cc(Cl)cc1CNc1nccnn1`, the growth was 109%.

For `COc1cc2c(c(OC)c1OC)CCC(c1cccc(C(=O)Nc3ccc(C#N)cc3)c1)O2` (stereo unspecified), the growth is 46.4%. Consider `COC(=O)c1c(-c2ccccc2)csc1NC(=O)c1c(-c2ccccc2)noc1C`, for which the growth was 63.6%. Consider `O=C(Nc1ccc(F)cc1)Nc1ccc(CCO)cc1`, for which the growth is 105%.

Take `C=CCn1c(SCC(=O)Nc2ccc(C(=O)/C=C/c3cc4cc(OC)ccc4nc3Cl)cc2)nnc1-c1ccc(Br)cc1`: the growth was 85.7%. In the case of `COc1ccc(NC(=O)c2sc3nc(C)c(C(=O)/C=C/c4cccc(OC)c4)cc3c2N)cc1` it was 27.9%; in that of `Cc1csc(N/N=C/c2ccncc2)n1`, 107%.

For `O=C(Nc1nc2c(C(F)(F)F)cccc2s1)c1cc(Cl)ccc1O`, the growth was -10.5% (active). With `O=[N+]([O-])c1ccc2[nH]cc(-c3c4ccccc4cc4[nH]c5ccc([N+](=O)[O-])cc5c34)c2c1`, the growth was 23.9%. In the case of `CCO/C=N/C1=C(C#N)C(c2ccc(Cl)cc2)c2sc3c(F)cccc3c2O1` (stereo unspecified) it was 54.3%. As to `C=C(C)[C@@H]1CC[C@]2(C(=O)NCCNCCNCCN)CC[C@]3(C)[C@H](CC[C@@H]4[C@@]5(C)CCC(=O)C(C)(C)[C@@H]5CC[C@]43C)[C@@H]12`, the growth is -49.1% [100 µM] (active). In the case of `Fc1cc(F)cc(C(c2c[nH]c3ccccc23)c2c[nH]c3ccccc23)c1` it was 111%; in that of `CCCCCc1ccc(S(=O)(=O)Nc2cc(-c3csc(NC(=O)CN4CCN(C)CC4)n3)ccc2OC)cc1`, 35.2%; in that of `COc1ccc(Nc2nc(NCc3ccccc3)c3ccccc3n2)cc1`, 40.2%. For the compound `CS(=O)(=O)c1ccc(-c2nc3ccccn3c2/C=N/Nc2nc(-c3ccc(Cl)cc3)cs2)cc1`, the growth is 94.2%.

Consider `COc1cc(-c2nc3sc4c(c3c(=O)[nH]2)CCCCCC4)cc(OC)c1OC`, for which the growth was 20%. As to `COc1ccc(/C=N/NC(=O)c2cccc3cc[nH]c23)cc1O`, the growth was 11.3%. As to `O=[P@@]1(c2ccccc2)O[C@H](COCc2ccccc2)[C@@H](OCc2ccccc2)[C@H](OCc2ccccc2)[C@H]1O`, the growth was 21.3%.

As for `C=C1C(=O)O[C@H]2[C@H]1CC/C(COC(=O)NCc1ccc(Cn3c(=O)sn(-c4ccccc4)c3=O)cc1)=C\CC[C@@]1(C)O[C@@H]21`, the growth is -33.8% (active).

On to `O=[N+]([O-])c1ccc(NS(=O)(=O)c2ccc(Cl)c(Cl)c2)cc1`, for which the growth is 64.6%.

For the origin of these results see PubChem BioAssay (NCI).
